From PubChem BioAssay
FUS yeast rescue: rescues growth of FUS-expressing yeast | S. cerevisiae FUS-expressing, growth rescue, OD600, 24 h | AID 1347120 | hit rate 0.24% among 390,000 | Potency, µM (doses to about 76.6 µM), most hits filed as activators;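 further: plate controls were DMSO vehicle for no effect and reference control for full effect; nearly all actives have a fitted effect of over 55% in size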
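Steps: raffinose overnight preculture; dilution to OD 0.005 in 2% galactose minimal medium; compound addition (concentration series); 24hr at 30C, 99% humidity; absorbance read at 600 nm.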
Mm-Cpn inhibitor: inhibitors of Methanococcus maripaludis chaperonin TRiC (MmCpn) | purified Mm-Cpn ATPase, ADP Transcreener TR-FRET | Potency, µM (top dose mostly 76.9 µM), inactives show at the top dose activity, negative = inhibition, usual class: inhibitors | hit rate 0.031% among 330,000; further: on the % scale 0 is the no-effect control and ±100 the full control effect; nearly all actives have a fitted effect of over 80% in size
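Purified archaeal chaperonin (25 nM final) was preincubated with compound for 10 min at 37°C, then ATP (10 uM final) was added for 30 min at 37°C in Tris pH 7.4/KCl/MgCl2/DTT buffer. ADP was quantified by HTRF Transcreener TR-FRET.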
Abeta rescue: A-beta toxicity reversal in yeast; yeast expressing A-beta42, growth rescue, OD600, 48 h; response scale: 0% DMSO, 100% iron-clioquinol control; Potency, µM (series often up to 46.1 µM), hits mostly activators; hit rate 0.063% among 410,000; AID 1347071; further: nearly all actives have a fitted effect of over 55% in size
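Growth rescue measured by 600 nm absorbance after 48 h yeast culture at 30 C with compound. Values normalized between DMSO and an equimolar ferric chloride plus clioquinol control.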
TDP-43 yeast inh: TDP-43 toxicity inhibition in yeast | TDP-43 expressing yeast growth rescue, BacTiter-Glo, 24 h | Potency, µM (doses to about 46.1 µM), inactives show at the top dose growth rescue (activation), hits mostly activators | hit rate 1.8% among 410,000 | AID 652104; further: % of control where 0% means no effect; nearly all actives have a fitted effect of over 50% in size
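Galactose-induced TDP-43 yeast, OD600=0.02, compound pinned; 24 hr, 30 deg C; BacTiter-Glo luminescence for growth. Inhibitors of TDP-43 toxicity read as activators.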
aSyn yeast inh: alpha-synuclein toxicity inhibition in yeast; Potency, µM (titrated, usually from 46.1 µM), for inactives: at the highest dose growth rescue (activation), actives largely listed as activators; Yeast expressing alpha-synuclein, growth rescue, BacTiter-Glo, 24 h; AID 652106; hit rate 0.14% among 370,000; further: % of control where 0% means no effect; nearly all actives have a fitted effect of over 65% in size
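Rescue of yeast growth: cells expressing toxic alpha-synuclein, induced in galactose at OD600 0.02, incubated with compound 24 h at 30 C. ATP luminescence quantified growth; inhibitors of toxicity appear as activators.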
ClpP mod: qHTS Assay for Activators of ClpP | ATP-dependent Clp protease proteolytic subunit (Bacillus subtilis (strain 168)), P80244 | purified B. subtilis ClpP, FRET peptide cleavage, 20 min | Potency, µM (titrated, usually from 57.5 µM), inactives show top-dose activity change, negative = active | hit rate 1.9% among 340,000; active means well fitted falling curve with a large enough effect; inconclusive means small, poorly fitted or top-dose-only effect; inactive means no such curve, though single readings can be large or run the other way; further: the source files actives as falling curves though it sought activators and does not explain the sign; nearly all actives have a fitted effect of over 65% in size
Target sequence (P80244 whole entry, looked up): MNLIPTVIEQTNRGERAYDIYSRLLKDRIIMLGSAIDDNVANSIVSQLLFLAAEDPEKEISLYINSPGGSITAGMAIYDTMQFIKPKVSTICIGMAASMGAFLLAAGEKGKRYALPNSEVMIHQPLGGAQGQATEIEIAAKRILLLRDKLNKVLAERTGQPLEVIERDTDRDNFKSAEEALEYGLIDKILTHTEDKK
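FRET quenching reversal measured ClpP activation: 10 microg/mL B. subtilis ClpP at pH 8 with the FRET-FV decapeptide, read at 430 nm after 320 nm excitation. The 20-min minus 0-min signal was scaled between DMSO/no-enzyme wells and ADEP (5.8 microM final).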
Starred values were filed as active, the others as inactive; i = inactive; ? = inconclusive; / = not tested or not shown; ! = not confirmed by another sample; [ ] = remark or other dose. A selection: hits, their analogues and other compounds. The true share with any hit is near 3.6%. Unless noted, the call rests on the fitted dose curve; in most records, active means well fitted curve in the direction sought with a large enough effect; inconclusive means small, poorly fitted or top-dose-only effect, or another doubt; inactive means no such curve, though single readings can be large; an effect the other way counts as inactive or inconclusive. Potency means the concentration at half of the fitted maximal effect.

SMILES	FUS yeast rescue	Mm-Cpn inhibitor	Abeta rescue	TDP-43 yeast inh	aSyn yeast inh	ClpP mod
CCCCNC(=O)OCCCN1CCC2(CCC(c3ccccc3)CC2)C1 (centres undefined)	i	/	/	/	/	/
O=C1COc2cc(S(=O)(=O)CCC(=O)NC3CCCCC3)c(Cl)cc2N1	i	/	i	-4%	-3%	-3%
Cc1cccc(N2CCN(c3nc4ccccc4c(=O)n3-c3ccc(Cl)cc3)CC2)c1C	i	/	i	?	/	18µM*
O=C(c1cc(-c2ccccc2)nc2ccccc12)N1CCc2ccccc2C1	/	-2%	i	25µM*	-16%	-1%
CNC(=O)c1c(NC(=O)c2ccc(S(=O)(=O)N3CCCC(C)C3)cc2)sc2c1CCC2 (centres undefined)	i	/	i	5%	?	-2%
Cn1c2ccccc2c(=O)c2ccc(NCc3ccc4c(c3)OCO4)cc21	i	/	i	16µM*	-19%	5%
CC(C)NC(=O)CCSc1nc(-c2ccc3c(c2)OCO3)cc(C(F)(F)F)n1	i	/	i	14%	/	4%
COc1ccc2cc(CN(CCO)C(=O)c3ccc(Br)cc3)c(=O)[nH]c2c1	/	0%	i	19%	3%	-19%
Cc1[nH]c2ccccc2c1/C=C/c1ccnc2ccccc12	/	/	/	/	/	2%
CC(=O)Nc1c(C)nn(-c2ccccc2)c1N1CCC(C(=O)Nc2ccc(F)cc2Cl)CC1	i	/	i	0%	/	1%
CC(C)(C)c1ccc(OCCSc2nc(-c3cccs3)nc3cc(=O)[nH]n23)cc1	i	/	i	3%	/	2%
COC(=O)c1cc(Nc2nc3ccccc3nc2NS(=O)(=O)c2ccc(C)cc2)ccc1Cl	i	/	i	12%	/	-22%
COc1ccccc1-c1nnc(C2CCN(C(=O)c3ccccc3C)CC2)o1	i	/	i	?	/	-20%
N#Cc1nc(-c2ccco2)oc1NCCN1CCOCC1	i	1%	i	-17%	-10%	13µM*
NC(=O)c1ccc(NC(=O)COC(=O)/C=C/c2cn(-c3ccccc3)nc2-c2cccnc2)cc1	/	?	i	9%	0%	28µM*
O=C(Cn1c(-c2cccs2)cc2cc(F)ccc21)N1CCN(c2ccccc2)CC1	i	/	i	10%	/	16µM*
CNc1c(Br)cc(/C=C2\C=Cc3ccccc32)cc1Br	/	/	/	/	10%	1%
O=C(O)c1ccc(N2N=C(c3ccccc3)CC2c2ccccc2)cc1 (centres undefined)	i	-10%	i	13µM*	0%	4%
Cc1ccc([N+](=O)[O-])cc1NC(=S)NC(=O)C(C)(C)C	i	-7%	?	?	-4%	0%
CC(C)(C)c1ccc(C(=O)O/N=C(\N)c2ccccc2)cc1	i	-1%	i	3.2µM*	-49%	4%
C=C(CC[C@]12OC(C(=O)O)C(O)(C(=O)O)C(C(=O)O)(O1)C(OC(=O)/C=C/[C@@H](C)C[C@@H](C)CC)C2O)[C@@H](OC(C)=O)[C@H](C)Cc1ccccc1 (some centres undefined)	/	/	/	/	2%	0%
CCOC(=O)c1ccc(NC(=O)C(=O)NCC2CCCO2)cc1 (centres undefined)	i	2%	i	-29%	-7%	32µM*
COc1ccc(S(=O)(=O)NC(CC(=O)NC2CCCC2)c2ccco2)cc1 (centres undefined)	i	2%	i	10%	3%	-2%
C/C=C/c1cc(OC)c2c(c1)[C@H](C)[C@@H](c1ccc(O)c(OC)c1)O2	i	/	i	28%	7.9µM*	-1%
Cc1cc2c(NC3CCCCC3)ncnc2s1	i	-4%	i	11µM*	-11%	-1%
SMILES	FUS yeast rescue	Mm-Cpn inhibitor	Abeta rescue	TDP-43 yeast inh	aSyn yeast inh	ClpP mod
CC(=O)N1CCc2nc3sc(C(=O)c4ccc(F)cc4)c(N)c3c(C(F)(F)F)c2C1	i	/	i	28µM*	/	-2%
CCc1ccc(NCc2cc3ccc(OC)cc3n(CC(=O)Nc3cccc(Cl)c3C)c2=O)cc1	i	/	i	0%	1%	2%
Cc1cccc(C(=O)OCc2cc(=O)n3ccsc3n2)c1	i	/	i	18µM*	/	-22%
Cc1ccc(OCC(=O)Nc2ccc(Cl)cc2)c([N+](=O)[O-])n1	i	1%	i	13µM*	2%	1%
CNc1nc(N2CCCN(C)CC2)nc2cc(OC)c(OC)cc12	/	/	/	/	-7%	4%
Cc1cc(C)n2nc(C(=O)N3CCCC(N4CCN(c5ccccc5C)CC4)C3)cc2n1 (centres undefined)	/	-4%	i	-8%	3%	28µM*
O=C(NCCNC(=O)c1ccc(Br)o1)c1ccc(Br)o1	i	1%	i	5%	-11%	-2%
Cc1ccc(-c2csc3nc[nH]c(=S)c23)cc1C	i	1%	?	25µM*	?	-1%
Nc1cc(N2CCCCC2)c([N+](=O)[O-])cc1Cl	/	4%	i	?	13%	-3%
Nc1ccc(N2CCN(c3ccccc3)CC2)c(F)c1	i	0%	i	22µM*	1%	-3%
CCc1ccccc1NC(=O)CCCn1c(=O)c2cccn2c2ccccc21	i	/	i	9%	/	-10%
CCn1c(=O)c2cc(C(=O)Nc3cc(F)ccc3F)sc2c2ccccc21	i	/	i	-27%	/	-3%
COC(=O)c1[nH]c2cccc(OC)c2c1NC(=O)C(C)N1CCC(C)CC1 (centres undefined)	i	0%	i	-6%	-4%	32µM*
Fc1cc(F)cc(-c2oncc2-c2nnnn2-c2ccccc2)c1	i	1%	i	25%	1%	1%
c1ccc2c(c1)OCCc1c-2[nH]c2ccccc12	i	1%	i	13µM*	-3%	3%
COc1cc(C2C(=O)N(C3CCCCCC3)CC(=O)N2CCc2ccccc2)ccc1OC(C)C (centres undefined)	i	/	i	2%	/	4%
CCOc1ccc(-c2nnn(CC(=O)c3cc(OC)ccc3OC)n2)cc1	i	-8%	i	3%	0%	32µM*
CCOc1ccc(-c2oc3ccccc3c(=O)c2O)cc1OCC	i	/	i	-11%	/	32µM*
Cc1cc2c(c(C)c1Cl)C(c1ccc3c(c1)OCO3)CC(=O)O2 (centres undefined)	?	1%	?	22µM*	15%	-2%
Cc1c(C)n(Cc2ccccc2)c2ccc(C(=O)NCc3ccc(OC(C)C)cc3)cc12	i	/	i	-1%	/	18µM*
Nc1cc2[nH]c(=O)c3ccccc3c2cc1Br	/	/	i	21%	10%	-12%
COc1ccccc1N1CCN(c2nc3c(S(=O)(=O)c4ccc(C)c(C)c4)nnn3c3ccc(Cl)cc23)CC1	i	/	i	0%	/	-5%
